ALOX12 inhib: 12-hLO (ALOX12) enzyme inhibition; P18054; purified 12-hLO, xylenol orange hydroperoxide absorbance; Potency, µM (doses to about 57.1 µM), without a hit: at the highest dose activity change, negative = inhibition, actives largely listed as inhibitors; actives 0.12% (n = 150,000); AID 1452; further: potency means the concentration at half of the fitted maximal effect; nearly all actives have a fitted effect of over 55% in size
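Lipoxygenase turnover measured by absorbance at 573 and 405 nm after Fe-XO development. Human 12hLO 150 nM, arachidonate 40 uM, pH 7.0 Hepes buffer with detergent; 15 min compound preincubation, 30 min reaction.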
HPGD inh: blocks human HPGD enzyme activity; P15428; purified HPGD, NADH fluorescence kinetic, PGE2 substrate; Potency, µM, inactives show at the highest dose activity change, negative = inhibition, most hits filed as inhibitors; actives 4.3% (n = 150,000); AID 894; active means well fitted inhibition curve with a large enough effect, not every such curve was filed as active; inconclusive means small, poorly fitted or top-dose-only effect, or another doubt; inactive means no such curve, though single readings can be large or run the other way; further: potency means the concentration at half of the fitted maximal effect
Target sequence (P15428 whole entry, looked up): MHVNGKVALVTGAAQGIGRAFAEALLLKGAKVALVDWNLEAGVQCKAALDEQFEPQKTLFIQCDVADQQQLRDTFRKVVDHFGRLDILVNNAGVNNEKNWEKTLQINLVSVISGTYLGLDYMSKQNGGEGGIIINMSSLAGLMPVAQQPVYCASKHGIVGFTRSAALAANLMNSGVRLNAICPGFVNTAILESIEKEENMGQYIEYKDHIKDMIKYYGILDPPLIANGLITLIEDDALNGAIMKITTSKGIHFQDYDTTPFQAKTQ
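NADH formation kinetics: reaction with 30 uM PGE2 and 1 mM NAD+ (final), 20 nM enzyme, Tris-HCl pH 8 with Tween 20, after 15 min compound preincubation at room temperature. Fluorescence change, last versus first of five reads.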
IMPase Li cell: cell-permeable IMPase inhibitors with lithium potentiation. actives 0.35% (n = 210,000). Potency, µM (series often up to 59.4 µM), for the others: at the top dose activity, negative = IMPase inhibition, most hits filed as inhibitors. CHO-M1 cells, IP1 TR-FRET (IP-One), carbachol + lithium;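 further: IP1 builds up when IMPase is blocked and the TR-FRET signal falls; potency means the concentration at half of the fitted maximal effect; plate controls were basal vehicle for no effect and high inhibitor control for full effect; nearly all actives have a fitted effect of over 50% in size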
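CHO-M1, 2000 cells/well, 16–30 h culture; cpd + low Li+, 30 min 37C; lysis with d2-IP1/Eu-anti-IP1 Ab, 10 min RT; TR-FRET 665/620 ratio and 620 channel; AC50 via Hill.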
ALDH1A1 block: ALDH1A1 (human) enzyme inhibition | P00352 | Purified ALDH1A1, NADH fluorescence, propionaldehyde substrate | Potency, µM (series often up to 75.3 µM), for the others: top-dose activity, negative = inhibition, actives largely listed as inhibitors | actives 7.3% (n = 220,000) | AID 1030; active means well fitted inhibition curve with a large enough effect, not every such curve was filed as active; inconclusive means small, poorly fitted or top-dose-only effect, or another doubt; inactive means no such curve, though single readings can be large or run the other way;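 further: potency means the concentration at half of the fitted maximal effect; plate controls were no enzyme wells and a reference inhibitor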
PNC inhibitor: inhibitors of perinucleolar compartment assembly | PC3M PTB-GFP, PNC prevalence imaging, 16 h; stronger effect = lower value | activity change (PNC), negative = inhibition, % at 10 µM | actives 3.1% (n = 140,000) | AID 2417;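 active means readout at or below -70, meaning at least 70% loss of cells showing the perinucleolar compartment, a nuclear body marking cancer cells; inconclusive means readout between -30 and a set limit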;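 further: plate controls were DMSO wells for no effect and camptothecin positive control wells for full effect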
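Compounds are pinned in duplicate onto adhered PC3M cells stably expressing GFP-tagged PTB and incubated 16 h at 37 C. Cells are then fixed, nuclei stained with Hoechst, and PNC-positive cells counted.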
IMPase cell inh: cell-permeable inhibitors of inositol monophosphatase (IMPase) | P97697 | CHO-M1 cells, IP1 accumulation, HTRF TR-FRET ratio | inhibition (IP1 accumulation), % at 46.1 µM | 120,000 tested, under 10 active; active means well fitted curve in the direction sought with a large enough effect in the signal ratio, not every such curve was filed as active; inconclusive means small, poorly fitted or top-dose-only effect, or a change in a side signal; inactive means no such curve, though single readings can be large or run the other way; the % refers to the signal ratio;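 further: cells stimulated with carbachol in lithium chloride buffer; plate controls were DMSO basal wells for no effect and reference inhibitor wells for full effect; higher means more IMPase inhibition seen as more IP1 and lower FRET ratio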
Target sequence (P97697 whole entry, looked up): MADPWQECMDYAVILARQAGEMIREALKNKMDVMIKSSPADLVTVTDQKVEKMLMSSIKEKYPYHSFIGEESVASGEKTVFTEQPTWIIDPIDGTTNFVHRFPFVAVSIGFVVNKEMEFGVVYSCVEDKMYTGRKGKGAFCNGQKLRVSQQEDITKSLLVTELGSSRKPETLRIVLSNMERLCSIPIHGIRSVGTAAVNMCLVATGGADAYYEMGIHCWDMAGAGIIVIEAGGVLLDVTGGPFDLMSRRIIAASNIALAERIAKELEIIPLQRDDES
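In this qHTS, compounds (final up to 46 uM) act on CHO-M1 cells that are then activated through the M1 receptor with carbachol, in pH 7.4 buffer containing 50 mM LiCl, for 30 min. IP1 accumulation is quantified by the IP-One immunoassay.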
Starred values were filed as active, the others as inactive; ? = inconclusive; · = no result shown; [ ] = remark or other dose. This is a sample that favours compounds with a hit; in the whole collection about 11% have one here. Unless noted, the call rests on the fitted dose curve; in most records, active means well fitted curve in the direction sought with a large enough effect; inconclusive means small, poorly fitted or top-dose-only effect, or another doubt; inactive means no such curve, though single readings can be large; an effect the other way counts as inactive or inconclusive. Unless noted, on the % scale 0 is the no-effect control and ±100 the full control effect.

SMILES	ALOX12 inhib	HPGD inh	IMPase Li cell	ALDH1A1 block	PNC inhibitor	IMPase cell inh
COc1ncc2nc(C)c(=O)n(C[C@H]3CCCO3)c2n1	3%	-9%	4%	2%	·	·
COc1ccc(CNC(=O)c2ccc(C(C)(C)C)cc2)cc1	·	·	1%	9%	·	·
CC(=O)Nc1ccc(C(=O)OCC(=O)Nc2ccc(N3CCOCC3)cc2)cc1	·	·	18%	18µM*	·	·
COC1=CC(=O)C(C(=O)c2ccccc2)=CC1=O	-22%	4.5µM*	17%	?	·	·
CCOC(=O)c1sc2nc(CSc3ccccc3)nc(N3CCCN(C)CC3)c2c1C	·	·	12%	28µM*	·	·
O=S(=O)(c1ccccc1)N1CCC2(CCCN(Cc3nccs3)C2)CC1	-2%	-3%	25%	?	·	·
COc1cc2c(cc1OC)-c1c(OC)c(OC)cc3ccnc(c13)C2=O	1%	8.9µM*	28%	-4%	-3	24
Brc1ccc(-c2nnc3n2CCCCC3)cc1	-1%	7.1µM*	27%[38.3 µM]	13µM*	-28	4
COC(=O)N1c2ccccc2C23[C@@H]4CN5CCC[C@]6(CCC12C(O)(C6)C4=O)[C@H]53	·	-2%	14%	4%	·	·
COC(=O)NC(c1cccc(C)c1)[C@@]1(C(=O)OC)CCCC1=O (some centres not stated)	·	·	·	12%[13.5 µM]	·	·
Cc1ccc(NC(=O)CSCC(=O)N2c3ccccc3CCc3ccccc32)cc1	-1%	-12%	23%[38.3 µM]	3.2µM*	5	-1
CCN(CC)C(=O)CSC1=C(C#N)C(c2ccco2)C(C(=O)OCCOC)=C(C)N1 (configuration not stated)	5%	?	9%	?	-18	·
Cc1ccc(S(=O)(=O)/C(C#N)=C/c2c(N3CCOCC3)nc3ccccn3c2=O)cc1	-13%	16µM*	5%[38.3 µM]	2%	?	4
CCCCCCSC1=C(C#N)C(c2ccc(C)o2)CC(=O)N1 (configuration not stated)	-3%	32µM*	33%[38.3 µM]	7.9µM*	-24	9
CCC(=O)N1CCc2cc(Br)cc(S(=O)(=O)NCc3ccco3)c21	-4%	-10%	3%	?	?	8
CCOC(=O)CC(NC(=O)c1ccc(C)cc1)c1ccc(C)cc1 (configuration not stated)	3%	2%	-8%[38.3 µM]	2%	27	-20
O=C(/C=C/c1c(F)cccc1Cl)NCc1ccco1	2%	10µM*	-1%	?	?	·
COc1ccc(C2C(C(=O)Nc3cccnc3)=C(C)Nc3nc(-c4ccccc4)nn32)cc1OC (configuration not stated)	·	·	·	·	·	1
COc1cccc([C@@H]2Oc3ccc(OC)cc3C[C@H]2OC(=O)Nc2cc(OC)c(OC)c(OC)c2)c1	·	-12%	28%	7%	·	·
O=C(c1ccccc1)N1CCN(S(=O)(=O)c2cccc(NS(=O)(=O)c3ccccc3)c2)CC1	·	·	-6%	?	·	·
Cc1onc(-c2ccccc2)c1C(=O)NC(=S)NNC(=O)c1ccncc1	-1%	-21%	4%	18µM*	-14	·
CC(C)CCN(CCC(C)C)C/C(O)=C(\C#N)c1nc(-c2ccccc2)cs1	2%	-21%	16%[38.3 µM]	-10%	-11	-2
Cc1nn(-c2ccccc2)c(N2CCCC2)c1/C=N/NC(=O)c1ccccc1O	-2%	?	21%	?	-104*	·
CC(C)C(OC(=O)c1ccco1)C(=O)NCc1ccccc1 (configuration not stated)	-6%	13µM*	23%[38.3 µM]	0%	?	6
CCCCC/C=C\C/C=C\C[C@H](O)/C=C/C=C\CCCC(=O)O	-3%	-2%	2%	0%	·	·
C/C(=N\NC(=O)COc1ccccc1-c1ccccc1)c1cccnc1	·	·	27%	14µM*	·	·
COCCNc1nc(C)nc2c1nc(-c1ccccc1)n2CC1CCN(C)CC1	0%	?	-20%	?	·	·
